# Measured values reported in PMC7862700, “An all-to-all approach to the identification of sequence-specific readers for epigenetic DNA modifications on cytosine”.
# Key:
# Test in all cases: DAPPL (digital affinity profiling via proximity ligation, sequencing); 10 mM Tris-HCl pH 7.5, 50 mM NaCl, 1 mM DTT, 4% glycerol, room temperature, 30 min; GST-TFs on glutathione beads, 16-mer random dsDNA library, 0.1% formaldehyde crosslink after washing; high values mean tight binding
# FEV = molecular target: T1, FEV (Homo sapiens, UniProt Q99581 1-238); settings: protein: recombinant; tags: N-terminal GST; dsDNA, one strand shown
# T1 sequence: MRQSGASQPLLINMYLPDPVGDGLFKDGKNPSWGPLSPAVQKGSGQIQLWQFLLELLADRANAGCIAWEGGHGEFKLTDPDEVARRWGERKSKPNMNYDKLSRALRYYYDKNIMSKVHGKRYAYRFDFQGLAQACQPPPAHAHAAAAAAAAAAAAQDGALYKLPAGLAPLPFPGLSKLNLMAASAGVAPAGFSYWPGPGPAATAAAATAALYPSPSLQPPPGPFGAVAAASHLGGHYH
# Summary of the method: (§1)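 In yeast, human transcription factors were expressed with a GST fusion, then pulled down on glutathione beads and given DNA barcodes. Pooled with a tag-only sample, they were exposed to 200 nmole of a 16-mer random double-stranded DNA library (Tris/NaCl/DTT/glycerol buffer, room temperature, 30 min), washed, crosslinked with 0.1% formaldehyde, proximity-ligated using BsaI/T4 ligase for 1 h at 37 °C, PCR-amplified and read on an Illumina NextSeq500. Each hexamer's frequency of reads for a factor, divided by the matching frequency for the tag-only sample, gives the binding signal.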
# ETV5 = ETV5 (Homo sapiens, UniProt P41161 1-510); settings: protein: recombinant; tags: N-terminal GST; dsDNA, one strand shown
# Summary of the method: as §1
# HSF1 = HSF1 (Homo sapiens, UniProt Q00613 1-529); settings: protein: recombinant; tags: N-terminal GST; chain copies: 3; dsDNA, one strand shown
# Summary of the method: as §1
# SPIC = molecular target: T2, SPIC (Homo sapiens, UniProt Q8N5J4 1-248); settings: protein: recombinant; tags: N-terminal GST; dsDNA, one strand shown
# T2 sequence: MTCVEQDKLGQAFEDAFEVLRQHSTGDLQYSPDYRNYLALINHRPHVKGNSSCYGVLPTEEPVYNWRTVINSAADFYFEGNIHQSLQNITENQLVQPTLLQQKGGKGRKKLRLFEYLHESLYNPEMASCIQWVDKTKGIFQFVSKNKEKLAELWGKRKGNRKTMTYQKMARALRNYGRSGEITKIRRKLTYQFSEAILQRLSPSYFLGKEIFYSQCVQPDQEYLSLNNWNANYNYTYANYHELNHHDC
# Summary of the method: as §1
# ELF4 = ELF4 (Homo sapiens, UniProt Q99607 1-663); settings: protein: recombinant; tags: N-terminal GST; dsDNA, one strand shown
# Summary of the method: as §1
# ELK4 = molecular target: T3, ELK4 (Homo sapiens, UniProt P28324-2 1-405); settings: protein: recombinant; tags: N-terminal GST; dsDNA, one strand shown
# T3 sequence: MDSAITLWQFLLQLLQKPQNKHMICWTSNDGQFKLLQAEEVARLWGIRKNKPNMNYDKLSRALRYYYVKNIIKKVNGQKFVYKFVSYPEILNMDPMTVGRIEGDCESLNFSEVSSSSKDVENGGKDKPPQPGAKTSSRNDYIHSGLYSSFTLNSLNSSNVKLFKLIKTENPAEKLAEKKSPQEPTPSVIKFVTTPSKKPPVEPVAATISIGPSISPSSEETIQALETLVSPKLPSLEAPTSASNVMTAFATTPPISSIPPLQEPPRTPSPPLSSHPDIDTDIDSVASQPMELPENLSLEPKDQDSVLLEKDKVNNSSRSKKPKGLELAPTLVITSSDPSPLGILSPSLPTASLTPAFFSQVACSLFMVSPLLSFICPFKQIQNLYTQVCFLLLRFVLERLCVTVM
# Summary of the method: as §1
# ETV2 = molecular target: T4, ETV2 (Homo sapiens, UniProt O00321 1-342); settings: protein: recombinant; tags: N-terminal GST; dsDNA, one strand shown
# T4 sequence: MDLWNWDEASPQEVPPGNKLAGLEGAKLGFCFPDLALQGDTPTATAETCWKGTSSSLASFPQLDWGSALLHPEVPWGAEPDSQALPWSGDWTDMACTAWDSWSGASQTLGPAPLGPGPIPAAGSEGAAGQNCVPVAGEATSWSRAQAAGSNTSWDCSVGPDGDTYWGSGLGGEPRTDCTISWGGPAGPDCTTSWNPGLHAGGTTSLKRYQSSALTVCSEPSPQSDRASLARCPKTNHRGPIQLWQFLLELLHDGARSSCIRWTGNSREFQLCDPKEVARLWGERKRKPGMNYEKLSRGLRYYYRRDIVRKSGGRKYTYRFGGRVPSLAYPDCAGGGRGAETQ
# Summary of the method: as §1
# ELF3 = molecular target: T5, ELF3 (Homo sapiens, UniProt P78545 1-371); settings: protein: recombinant; tags: N-terminal GST; dsDNA, one strand shown
# T5 sequence: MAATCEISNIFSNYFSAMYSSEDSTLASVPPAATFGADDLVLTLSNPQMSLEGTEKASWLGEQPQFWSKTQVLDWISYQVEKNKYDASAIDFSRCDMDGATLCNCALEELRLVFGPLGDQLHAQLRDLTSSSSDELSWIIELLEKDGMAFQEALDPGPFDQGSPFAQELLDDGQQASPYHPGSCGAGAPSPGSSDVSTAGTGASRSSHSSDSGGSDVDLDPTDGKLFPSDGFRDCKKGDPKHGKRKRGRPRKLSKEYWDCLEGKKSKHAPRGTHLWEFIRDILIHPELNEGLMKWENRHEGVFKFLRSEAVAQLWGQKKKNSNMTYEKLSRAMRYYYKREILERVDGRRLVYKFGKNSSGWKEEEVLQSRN
# Summary of the method: as §1
# ETV1 = ETV1 (Homo sapiens, UniProt P50549 1-477); settings: protein: recombinant; tags: N-terminal GST; dsDNA, one strand shown
# Summary of the method: as §1
# ERF = molecular target: T6, ERF (Homo sapiens, UniProt P50548 1-548); settings: protein: recombinant; tags: N-terminal GST; dsDNA, one strand shown
# T6 sequence: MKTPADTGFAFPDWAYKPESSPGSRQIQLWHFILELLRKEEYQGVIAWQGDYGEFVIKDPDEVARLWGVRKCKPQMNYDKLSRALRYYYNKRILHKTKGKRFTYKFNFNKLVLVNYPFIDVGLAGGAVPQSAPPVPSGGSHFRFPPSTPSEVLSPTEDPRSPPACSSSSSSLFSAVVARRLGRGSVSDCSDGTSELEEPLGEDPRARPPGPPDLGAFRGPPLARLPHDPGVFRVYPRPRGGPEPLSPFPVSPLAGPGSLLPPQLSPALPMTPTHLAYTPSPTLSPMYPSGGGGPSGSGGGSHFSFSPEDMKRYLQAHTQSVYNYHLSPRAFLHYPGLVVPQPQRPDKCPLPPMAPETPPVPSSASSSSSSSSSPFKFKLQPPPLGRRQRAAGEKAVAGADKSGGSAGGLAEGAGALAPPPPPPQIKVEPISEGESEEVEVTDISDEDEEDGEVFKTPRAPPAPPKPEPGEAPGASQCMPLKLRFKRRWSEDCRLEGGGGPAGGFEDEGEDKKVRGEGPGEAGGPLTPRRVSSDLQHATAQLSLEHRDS
# Summary of the method: as §1
# ETV3L = molecular target: T7, ETV3L (Homo sapiens, UniProt Q6ZN32 1-361); settings: protein: recombinant; tags: N-terminal GST; dsDNA, one strand shown
# T7 sequence: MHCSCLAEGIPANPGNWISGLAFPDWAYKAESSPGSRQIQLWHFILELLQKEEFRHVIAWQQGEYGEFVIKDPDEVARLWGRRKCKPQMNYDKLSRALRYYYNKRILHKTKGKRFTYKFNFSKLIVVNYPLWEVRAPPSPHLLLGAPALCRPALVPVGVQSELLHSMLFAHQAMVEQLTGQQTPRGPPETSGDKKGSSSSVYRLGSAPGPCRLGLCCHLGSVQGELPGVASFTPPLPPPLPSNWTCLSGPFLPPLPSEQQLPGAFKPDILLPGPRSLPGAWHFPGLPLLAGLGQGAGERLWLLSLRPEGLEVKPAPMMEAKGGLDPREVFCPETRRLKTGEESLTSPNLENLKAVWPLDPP
# Summary of the method: as §1
# ETS2 = molecular target: T8, ETS2 (Homo sapiens, UniProt P15036 1-469); settings: protein: recombinant; tags: N-terminal GST; dsDNA, one strand shown
# T8 sequence: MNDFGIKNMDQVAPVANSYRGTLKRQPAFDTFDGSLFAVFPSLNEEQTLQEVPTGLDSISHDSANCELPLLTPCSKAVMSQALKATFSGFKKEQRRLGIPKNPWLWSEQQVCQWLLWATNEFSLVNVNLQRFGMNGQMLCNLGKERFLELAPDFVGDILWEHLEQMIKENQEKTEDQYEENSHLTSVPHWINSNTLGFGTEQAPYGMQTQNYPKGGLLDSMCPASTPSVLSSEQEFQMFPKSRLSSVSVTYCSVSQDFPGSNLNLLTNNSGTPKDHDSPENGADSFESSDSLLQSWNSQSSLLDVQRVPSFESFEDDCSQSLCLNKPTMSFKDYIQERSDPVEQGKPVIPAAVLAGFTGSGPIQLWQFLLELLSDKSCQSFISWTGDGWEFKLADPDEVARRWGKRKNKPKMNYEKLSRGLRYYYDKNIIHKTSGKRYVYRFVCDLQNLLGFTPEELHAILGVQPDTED
# Summary of the method: as §1
# SPDEF = molecular target: T9, SPDEF (Homo sapiens, UniProt O95238 1-335); settings: protein: recombinant; tags: N-terminal GST; dsDNA, one strand shown
# T9 sequence: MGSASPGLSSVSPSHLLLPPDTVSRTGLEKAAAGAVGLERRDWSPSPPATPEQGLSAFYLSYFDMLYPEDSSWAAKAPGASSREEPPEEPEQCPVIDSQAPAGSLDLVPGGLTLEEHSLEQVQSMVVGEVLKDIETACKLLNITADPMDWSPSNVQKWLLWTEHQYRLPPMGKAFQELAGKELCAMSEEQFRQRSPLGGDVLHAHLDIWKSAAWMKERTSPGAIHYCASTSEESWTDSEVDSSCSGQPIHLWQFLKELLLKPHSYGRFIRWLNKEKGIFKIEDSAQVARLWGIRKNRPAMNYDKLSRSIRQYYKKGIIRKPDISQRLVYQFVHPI
# Summary of the method: as §1
# ETV7 = molecular target: T10, ETV7 (Homo sapiens, UniProt Q9Y603 1-341); settings: protein: recombinant; tags: N-terminal GST; dsDNA, one strand shown
# T10 sequence: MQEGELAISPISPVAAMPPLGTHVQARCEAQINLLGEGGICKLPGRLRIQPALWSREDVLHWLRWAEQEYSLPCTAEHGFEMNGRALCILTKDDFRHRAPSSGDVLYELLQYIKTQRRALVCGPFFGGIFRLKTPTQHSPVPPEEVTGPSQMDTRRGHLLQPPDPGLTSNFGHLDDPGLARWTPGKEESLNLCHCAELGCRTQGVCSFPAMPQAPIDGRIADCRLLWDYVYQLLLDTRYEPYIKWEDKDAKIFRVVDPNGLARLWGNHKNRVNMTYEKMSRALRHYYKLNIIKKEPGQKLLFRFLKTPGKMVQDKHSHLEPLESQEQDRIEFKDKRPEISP
# Summary of the method: as §1
# ELF5 = molecular target: T11, ELF5 (Homo sapiens, UniProt Q9UKW6-2 1-255); settings: protein: recombinant; tags: N-terminal GST; dsDNA, one strand shown
# T11 sequence: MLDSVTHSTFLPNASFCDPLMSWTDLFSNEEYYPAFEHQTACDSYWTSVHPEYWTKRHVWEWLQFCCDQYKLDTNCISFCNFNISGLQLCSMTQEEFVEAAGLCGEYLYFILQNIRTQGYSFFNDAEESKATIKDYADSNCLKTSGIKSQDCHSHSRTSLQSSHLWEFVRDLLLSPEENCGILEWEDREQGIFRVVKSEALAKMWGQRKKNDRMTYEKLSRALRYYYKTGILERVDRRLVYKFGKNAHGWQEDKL
# Summary of the method: as §1
# ETV3 = molecular target: T12, ETV3 (Homo sapiens, UniProt P41162-2 1-143); settings: protein: recombinant; tags: N-terminal GST; dsDNA, one strand shown
# T12 sequence: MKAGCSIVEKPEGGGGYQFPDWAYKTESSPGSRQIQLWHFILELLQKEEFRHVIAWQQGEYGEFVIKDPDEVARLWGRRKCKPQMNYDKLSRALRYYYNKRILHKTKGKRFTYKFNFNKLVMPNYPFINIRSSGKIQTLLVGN
# Summary of the method: as §1
# ETV6 = ETV6 (Homo sapiens, UniProt P41212 1-452); settings: protein: recombinant; tags: N-terminal GST; dsDNA, one strand shown
# Summary of the method: as §1
# Sequence of ETV6 (P41212 whole entry): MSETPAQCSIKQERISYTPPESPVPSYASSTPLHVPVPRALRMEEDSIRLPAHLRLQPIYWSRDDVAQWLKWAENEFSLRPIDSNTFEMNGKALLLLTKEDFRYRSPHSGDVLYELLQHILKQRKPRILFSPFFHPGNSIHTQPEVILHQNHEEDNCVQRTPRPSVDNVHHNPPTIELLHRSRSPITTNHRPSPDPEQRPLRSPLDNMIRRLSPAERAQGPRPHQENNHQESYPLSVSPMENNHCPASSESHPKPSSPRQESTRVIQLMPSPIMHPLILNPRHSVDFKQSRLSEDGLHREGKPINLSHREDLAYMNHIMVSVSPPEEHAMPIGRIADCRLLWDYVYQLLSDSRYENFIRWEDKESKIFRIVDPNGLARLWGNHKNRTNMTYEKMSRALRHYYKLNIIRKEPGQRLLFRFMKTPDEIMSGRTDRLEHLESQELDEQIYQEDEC
# Sequence of HSF1 (Q00613 whole entry): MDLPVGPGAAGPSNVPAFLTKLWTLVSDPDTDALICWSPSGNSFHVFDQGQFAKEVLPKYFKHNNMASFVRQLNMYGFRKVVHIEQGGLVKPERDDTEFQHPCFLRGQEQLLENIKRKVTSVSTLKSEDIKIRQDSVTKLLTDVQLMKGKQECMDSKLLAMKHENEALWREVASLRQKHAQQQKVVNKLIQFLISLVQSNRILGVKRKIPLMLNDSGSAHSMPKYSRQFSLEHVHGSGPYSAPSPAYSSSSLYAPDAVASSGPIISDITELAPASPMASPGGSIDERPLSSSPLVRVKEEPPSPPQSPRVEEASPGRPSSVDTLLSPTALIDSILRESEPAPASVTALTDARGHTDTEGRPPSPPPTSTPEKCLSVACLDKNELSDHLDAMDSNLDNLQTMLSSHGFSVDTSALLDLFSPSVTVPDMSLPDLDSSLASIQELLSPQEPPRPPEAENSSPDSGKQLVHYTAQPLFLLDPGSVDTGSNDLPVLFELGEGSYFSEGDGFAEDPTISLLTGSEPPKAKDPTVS
# Sequence of ETV1 (P50549 whole entry): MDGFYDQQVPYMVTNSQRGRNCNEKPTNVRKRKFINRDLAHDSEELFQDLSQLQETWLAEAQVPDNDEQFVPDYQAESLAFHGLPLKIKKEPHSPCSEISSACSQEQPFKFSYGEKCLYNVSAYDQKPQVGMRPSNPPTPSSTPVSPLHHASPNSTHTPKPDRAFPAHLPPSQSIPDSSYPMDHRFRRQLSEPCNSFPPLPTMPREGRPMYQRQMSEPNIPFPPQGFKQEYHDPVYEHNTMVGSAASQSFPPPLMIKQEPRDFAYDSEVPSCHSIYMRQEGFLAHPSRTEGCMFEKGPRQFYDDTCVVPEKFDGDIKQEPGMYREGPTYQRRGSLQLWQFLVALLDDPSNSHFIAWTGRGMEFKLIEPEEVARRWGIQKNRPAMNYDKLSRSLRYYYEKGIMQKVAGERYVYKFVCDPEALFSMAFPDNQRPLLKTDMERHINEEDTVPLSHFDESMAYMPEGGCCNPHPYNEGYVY
# Sequence of ETV5 (P41161 whole entry): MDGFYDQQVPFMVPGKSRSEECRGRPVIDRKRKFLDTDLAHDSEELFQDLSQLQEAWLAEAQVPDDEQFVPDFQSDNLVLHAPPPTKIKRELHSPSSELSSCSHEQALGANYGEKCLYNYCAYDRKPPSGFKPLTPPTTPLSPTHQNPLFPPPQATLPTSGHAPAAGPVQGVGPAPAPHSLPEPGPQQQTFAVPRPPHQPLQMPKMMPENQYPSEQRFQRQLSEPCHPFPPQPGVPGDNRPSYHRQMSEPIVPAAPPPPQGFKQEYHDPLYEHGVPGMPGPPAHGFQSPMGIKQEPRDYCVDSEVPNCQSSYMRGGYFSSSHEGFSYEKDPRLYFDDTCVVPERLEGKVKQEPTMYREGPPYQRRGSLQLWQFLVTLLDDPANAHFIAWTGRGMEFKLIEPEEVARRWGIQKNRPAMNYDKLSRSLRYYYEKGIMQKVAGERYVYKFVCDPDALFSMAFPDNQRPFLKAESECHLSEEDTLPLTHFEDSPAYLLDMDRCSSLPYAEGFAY
# Sequence of ELF4 (Q99607 whole entry): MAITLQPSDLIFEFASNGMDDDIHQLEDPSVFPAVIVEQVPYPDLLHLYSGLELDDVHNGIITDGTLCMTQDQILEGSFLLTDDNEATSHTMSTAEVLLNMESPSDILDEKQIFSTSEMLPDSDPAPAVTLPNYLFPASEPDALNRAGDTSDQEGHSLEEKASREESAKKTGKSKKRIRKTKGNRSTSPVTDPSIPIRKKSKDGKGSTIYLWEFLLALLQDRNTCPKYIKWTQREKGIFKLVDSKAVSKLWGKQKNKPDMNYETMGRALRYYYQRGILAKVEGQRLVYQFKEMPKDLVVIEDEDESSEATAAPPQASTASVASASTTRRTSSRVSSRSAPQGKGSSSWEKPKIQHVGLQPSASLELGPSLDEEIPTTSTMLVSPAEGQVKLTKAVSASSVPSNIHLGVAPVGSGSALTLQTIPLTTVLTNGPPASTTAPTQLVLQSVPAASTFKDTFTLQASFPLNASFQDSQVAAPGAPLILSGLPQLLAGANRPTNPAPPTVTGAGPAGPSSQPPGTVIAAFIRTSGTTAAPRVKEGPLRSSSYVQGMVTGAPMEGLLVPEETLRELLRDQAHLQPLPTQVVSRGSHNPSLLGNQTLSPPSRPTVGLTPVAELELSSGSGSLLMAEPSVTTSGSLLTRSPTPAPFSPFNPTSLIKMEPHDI
sequence,measurement,setting,value
CTGCCG,binding signal,FEV,"1.35 fold enrichment (6-mer frequency, TF over GST control)"
same,binding signal,ETV5,"1.36 fold enrichment (6-mer frequency, TF over GST control)"
same,binding signal,HSF1,"1.04 fold enrichment (6-mer frequency, TF over GST control)"
same,binding signal,SPIC,"1.31 fold enrichment (6-mer frequency, TF over GST control)"
same,binding signal,ELF4,"1.28 fold enrichment (6-mer frequency, TF over GST control)"
same,binding signal,ELK4,"1.24 fold enrichment (6-mer frequency, TF over GST control)"
same,binding signal,ETV2,"1.07 fold enrichment (6-mer frequency, TF over GST control)"
same,binding signal,ELF3,"1.09 fold enrichment (6-mer frequency, TF over GST control)"
same,binding signal,ETV1,"1.34 fold enrichment (6-mer frequency, TF over GST control)"
same,binding signal,ERF,"1.27 fold enrichment (6-mer frequency, TF over GST control)"
same,binding signal,ETV3L,"1.23 fold enrichment (6-mer frequency, TF over GST control)"
same,binding signal,ETS2,"1.32 fold enrichment (6-mer frequency, TF over GST control)"
same,binding signal,SPDEF,"1.26 fold enrichment (6-mer frequency, TF over GST control)"
same,binding signal,ETV7,"1.39 fold enrichment (6-mer frequency, TF over GST control)"
same,binding signal,ELF5,"1.33 fold enrichment (6-mer frequency, TF over GST control)"
same,binding signal,ETV3,"1.44 fold enrichment (6-mer frequency, TF over GST control)"
same,binding signal,ETV6,"1.39 fold enrichment (6-mer frequency, TF over GST control)"
